Data from PubChem BioAssay (NCI).
This is part of a sample that, as a whole, favours compounds with a hit. Of some 83,000 tested, about 20% had one in any assay.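 Negative percent growth values reflect cell death: -40 means 40% of the cells present at the start died, and -100 means all died.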 A number with no mark means an inactive call. Activity calls are given as the source filed them. The calls were made as follows: active = growth percent below 10; inactive = the rest.

What follows are compounds tested on SK-MEL-2 melanoma (assay: NCI-60 one-dose screen, 48 h (100 = growth as untreated, 0 = no growth, -100 = all killed)). Settings: 10 µM unless noted.
`COc1ccc(C2SCC(=O)N2NC(=O)c2ccc(NC(=O)c3ccccn3)cc2)cc1OC` (centres undefined) showed a growth of 94.5%.
In the case of `O=C(O)c1cn(C2CC2)c2cc(N3CCN(S(=O)(=O)c4ccc(Cl)c(Cl)c4)CC3)c(F)cc2c1=O`, the growth is reported as -9.56% (active).
With `COc1ccc(/C=C/C(=O)c2ccc(B(O)O)cc2)cc1O` the growth was 92.2%.
In the case of `O=C(Nc1ccc(OCc2nnc(-c3ccc(Cl)cc3)o2)c(F)c1)Nc1ccc(Cl)c(Cl)c1`, the growth is reported as 81.5%.
`COc1cc(/C=C2\C=C(c3ccc(F)cc3)N(Cc3ccccc3)C2=O)cc(OC)c1OC` was tested, and the growth was 93.1%.
Compound `Cc1cc(C)c(NC(=O)c2sc3nc4c(cc3c2N)CN(Cc2ccccc2)CC4)c(C)c1` has a growth of 24%.
Compound `COc1cccc(-c2nc3sccn3c2-c2ccnc(NCCCNS(=O)(=O)c3ccccc3)n2)c1` has a growth of 58.1%.
`COc1cc(NCCN=C(N)NC(N)=NC(C)C)c2ncccc2c1` was tested, and the growth was -14.2% (active).
`Cc1ccc(Nc2ncnc3c2sc2ncccc23)cc1` showed a growth of 118%.
`COc1cccc(/C=C2\SC(N3CCN(c4ccccn4)CC3)=NC2=O)c1` gave a growth of 86.9%.
With `CCOC(=O)C1=C(CSC(=S)N(C2CCCCC2)C2CCCCC2)N(C)C(=O)NC1c1ccccc1` (centres undefined) the growth was 55.6%.
With `CC(C)C[C@H](NC(=O)[C@@H](Cc1ccccc1)n1ccc(Nc2ccccc2)cc1=O)B(O)O` the growth was -14.9% (active).
In the case of `COc1cccc(-c2nc3sccn3c2-c2ccnc(NCCCNS(=O)(=O)c3ccc(F)cc3)n2)c1`, the growth is reported as 40.8%.
In the case of `O=S(=O)(NCCCNc1nccc(-c2c(-c3ccccc3)nc3sccn23)n1)c1ccc(F)cc1`, the growth is reported as 53.8%.
Work on `Nc1c(C(=O)Nc2ccccc2)sc2nc3c(cc12)CCCCC3` yielded a growth of 12.6%.
With `CCNC(=O)CCCCC(=O)c1c(C)[nH]c(/C=C2\N=C(c3ccc[nH]3)C=C2OC)c1C` the growth was 40.8%.
`Cc1cc(Nc2nc(C(=O)Nc3ccccc3)nc3ccccc23)n[nH]1` was tested, and the growth was 45.3%.
`CCCCCCCCCCCCCCCCC(Br)C(=O)O` (centres undefined) gave a growth of 94.4%.
Work on `COc1ccc(/C=C2\C(=O)N(C(=O)c3csc(NC(C)=O)n3)N=C2C)cc1` yielded a growth of 94.8%.
Work on `COc1ccc(-c2nc3sccn3c2-c2ccnc(NCCCNS(=O)(=O)c3ccc4ccccc4c3)n2)cc1` yielded a growth of 84.6%.
In the case of `CC[C@]1(O)C[C@@H]2CN(Cc3c([nH]c4ccccc34)[C@@](C(=O)OC)(c3cc4c(cc3OC)N(C)[C@H]3[C@@](O)(C(=O)OC)[C@H](OC(C)=O)[C@]5(CC)[C@@H]6C[C@@H]6CN6CC[C@]43[C@@H]65)C2)C1`, the growth is reported as 9.71% (active).
Work on `CN=S(=O)(NC(=O)c1ccc(Cl)cc1Cl)c1ccc(Br)s1` (centres undefined) yielded a growth of 108%.
Work on `Cc1ccc(S(=O)(=O)NCCCNc2nccc(-c3c(-c4ccccc4)nc4sccn34)n2)cc1` yielded a growth of 82.9%.
For `COc1cc(OC)c(C(=O)/C=C/c2cccc(C#N)c2)c(OC)c1`, the growth was -34.8% (active).
With `COc1ccc(C2CC(c3cccs3)=NN2c2ccc(S(=O)(=O)NC(=O)Nc3ccc(C)cc3)cc2)cc1` (centres undefined) the growth was 60.9%.
`O=S(=O)(NCCNc1nccc(-c2c(-c3ccccc3)nc3sccn23)n1)c1ccc(O)cc1` gave a growth of 49.7%.
For `CNC(=O)Cc1nc(-c2cccc(NS(=O)(=O)c3c(F)cccc3F)c2F)c(-c2ccnc(Nc3ccccc3)n2)s1`, the growth was 55.2%.
In the case of `O=c1[nH]c2ccccc2cc1-c1nnc(Cc2ccccc2)o1`, the growth is reported as 78.4%.
In the case of `CCCCCCC[C@@H](O)CC(=O)N[C@H](CCCCN)C(=O)N[C@H](Cc1c[nH]c2ccccc12)C(=O)NC(CCCCN)C(=O)N[C@H](CC(C)C)C(=O)N[C@H](Cc1ccccc1)C(=O)N[C@H](CCCCN)C(=O)N[C@H](CCCCN)C(=O)N[C@H](CC(C)C)C(=O)N1CCCC1C(=O)N[C@H](CCCCN)C(=O)N[C@H](Cc1ccccc1)C(=O)N[C@H](CC(C)C)C(=O)N[C@H](Cc1c[nH]cn1)C(=O)N[C@H](CC(C)C)C(=O)N[C@H](C)C(=O)N[C@H](CCCCN)C(=O)N[C@H](CCCCN)C(=O)N[C@H](Cc1ccccc1)C(=O)O` (some centres undefined), the growth is reported as -60.1% (active).
Compound `Oc1ccc(Cl)cc1-c1cc(-c2ccc(Cl)cc2)n[nH]1` has a growth of 90.7%.
`CN1C(=O)[C@H]2c3c1cccc3[C@@]13NC(=O)O[C@H]1[C@H](CCC3(C)C)C2(C)C` showed a growth of 92.8%.
With `Cc1cccc(-n2c(C)nc3ccc(NC(=O)NCCCl)cc3c2=O)c1` the growth was 114%.
Work on `COc1c(NC[C@H]2OC(O)[C@H](O)[C@@H](O)[C@@H]2O)c(=O)c1=O` (some centres undefined) yielded a growth of 121%.
In the case of `COc1ccc(-c2nnc(COc3ccc(NS(=O)(=O)c4ccc(OC)cc4)cc3F)o2)cc1`, the growth is reported as 68.2%.
In the case of `CCCOC(=O)C1(O)CCCC1`, the growth is reported as 90.8%.
For `Nc1c(C(=O)Nc2ccccc2)sc2nc3c(cc12)CN(Cc1ccccc1)CC3`, the growth was 103%.
With `COc1cc(OC)cc(-c2n[nH]nc2-c2ccc3c(c2)OCO3)c1` the growth was 14.4%.
In the case of `Cc1ccc(Oc2nc3ccccc3cc2-c2nnc(Cn3c(COc4ccccc4)nc4ccccc43)o2)cc1`, the growth is reported as 89.8%.
In the case of `COc1cc(C(=O)/C=C/c2cc(C(=O)c3cc(OC)c(OC)c(OC)c3)ccc2OC)ccc1N`, the growth is reported as -38.6% (active).
